Test [1] is described as follows: compounds altering viability of human ES cells (AID 493140; call rule not given here;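 further: cells exposed to compounds for four days before counting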). The conditions noted are these: human embryonic stem cell survival screen; stronger effect = higher value.
Test [2] in a line: P. berghei load reduction in hepatocytes – cell-based, HepG2, luciferase luminescence, HepG2 viability, primary screen (AID 624349).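 Further: 100% = mean of DMSO negative control wells on the same plate.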 The conditions noted are these: P. berghei liver stage in HepG2, luciferase luminescence, concentration not given here; parasite load remaining: stronger effect = lower value; viability: measured here: HepG2 viability without parasites.
Test [3] deals with 6-phosphogluconate dehydrogenase, decarboxylating (Homo sapiens) (UniProt P52209). Put plainly: inhibition of human phosphogluconate dehydrogenase – biochemical, recombinant enzyme, NADPH absorbance, primary screen (AID 1159550;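 active means at least 20% inhibition of 6-phosphogluconate dehydrogenase activity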). As to conditions: recombinant 6PGD, NADPH absorbance 341 nm; at 10 µM; stronger effect = higher value.
Chain of 6-phosphogluconate dehydrogenase, decarboxylating (Homo sapiens) (P52209 whole entry, looked up): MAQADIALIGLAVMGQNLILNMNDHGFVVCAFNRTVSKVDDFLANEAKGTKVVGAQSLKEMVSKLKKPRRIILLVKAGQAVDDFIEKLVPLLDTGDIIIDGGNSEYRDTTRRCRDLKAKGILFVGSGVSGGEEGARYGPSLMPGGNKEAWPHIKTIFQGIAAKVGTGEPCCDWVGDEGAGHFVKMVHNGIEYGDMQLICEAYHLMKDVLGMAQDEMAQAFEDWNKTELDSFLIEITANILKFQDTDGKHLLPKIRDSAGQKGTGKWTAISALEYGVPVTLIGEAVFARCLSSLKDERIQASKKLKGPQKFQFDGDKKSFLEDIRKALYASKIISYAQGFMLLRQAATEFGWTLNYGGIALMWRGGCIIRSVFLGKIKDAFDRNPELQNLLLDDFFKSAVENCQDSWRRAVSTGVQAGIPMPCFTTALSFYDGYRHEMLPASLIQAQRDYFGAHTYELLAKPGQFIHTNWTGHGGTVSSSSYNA
Test [4] can be described thus: EMT-state selective cytotoxicity in co-culture – imaging, PC-3E GFP, TEM4-18 mCherry, primary screen (AID 1345086;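 active means compounds killing one labelled cell type while sparing the other, by normalised counts and ratio limits, not self-fluorescent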;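 on all read-outs here: cells exposed to compound for 72 h before imaging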;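 on red/green cell ratio (normalised): normalised mesenchymal count divided by normalised epithelial count so high means epithelial killing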). The conditions noted are these: PC-3E GFP / TEM4-18 mCherry co-culture, imaging cell counts, at 1 µM; for red/green cell ratio (normalised): actives lie on both sides, counts scaled to control wells, 1 = unselective.
Test [5] is described as follows: viability loss with induced miR-34 in A549 – imaging, A549 dox-inducible miR-34, nuclei and caspase counts, primary screen (AID 1347080;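 active means compounds whose cell count with miR-34 switched on is under 0.7 times the count with it off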). As to conditions: A549 miR-34 inducible, Hoechst nuclei count, 48 h.
Test [6] can be described thus: MELAS cybrid and Rieske KO viability enhancers – cell-based, MELAS cybrids, Rieske KO mouse fibroblasts, CellTiter-Glo, primary screen (AID 1508586;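 active means mean z-score across replicates of 1.96 or higher in either the MELAS or the Rieske mutant cell line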;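 further: z relative to plate mean and SD of compound and empty wells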). As to conditions: low glucose. On the technique in general: ATP-based viability assays read luminescence as a measure of living cells.
Test [7] has as its target NAD(+) hydrolase SARM1 (Homo sapiens) (UniProt Q6SZW1). Put plainly: blocking NAD cleavage by SARM1 SAM-TIR – cell lysate, NAD-Glo luminescence (AID 1508614;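 active means compound whose remaining NAD level is above about 45 nM, limit read from the data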). The conditions noted are these: SAM-TIR HEK293T lysate NADase, at 1 µM, stronger effect = higher value.
Test [8] deals with Mitogen-activated protein kinase 7 (Homo sapiens) (UniProt Q13164). Put plainly: Gal4-ERK5 driven luciferase induction – cell-based, HTS, primary screen (AID 1508626;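 active means luciferase signal above three times the same-plate solvent-only control wells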;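 further: luciferase driven by Gal4-ERK5 fusion binding five Gal4 sites before minimal TATA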). As to conditions: HeLa Gal4-ERK5 transactivation, 18 h, at 5 µM, stronger effect = higher value.
Chain of Mitogen-activated protein kinase 7 (Homo sapiens) (Q13164 whole entry, looked up, the tested form may be a part): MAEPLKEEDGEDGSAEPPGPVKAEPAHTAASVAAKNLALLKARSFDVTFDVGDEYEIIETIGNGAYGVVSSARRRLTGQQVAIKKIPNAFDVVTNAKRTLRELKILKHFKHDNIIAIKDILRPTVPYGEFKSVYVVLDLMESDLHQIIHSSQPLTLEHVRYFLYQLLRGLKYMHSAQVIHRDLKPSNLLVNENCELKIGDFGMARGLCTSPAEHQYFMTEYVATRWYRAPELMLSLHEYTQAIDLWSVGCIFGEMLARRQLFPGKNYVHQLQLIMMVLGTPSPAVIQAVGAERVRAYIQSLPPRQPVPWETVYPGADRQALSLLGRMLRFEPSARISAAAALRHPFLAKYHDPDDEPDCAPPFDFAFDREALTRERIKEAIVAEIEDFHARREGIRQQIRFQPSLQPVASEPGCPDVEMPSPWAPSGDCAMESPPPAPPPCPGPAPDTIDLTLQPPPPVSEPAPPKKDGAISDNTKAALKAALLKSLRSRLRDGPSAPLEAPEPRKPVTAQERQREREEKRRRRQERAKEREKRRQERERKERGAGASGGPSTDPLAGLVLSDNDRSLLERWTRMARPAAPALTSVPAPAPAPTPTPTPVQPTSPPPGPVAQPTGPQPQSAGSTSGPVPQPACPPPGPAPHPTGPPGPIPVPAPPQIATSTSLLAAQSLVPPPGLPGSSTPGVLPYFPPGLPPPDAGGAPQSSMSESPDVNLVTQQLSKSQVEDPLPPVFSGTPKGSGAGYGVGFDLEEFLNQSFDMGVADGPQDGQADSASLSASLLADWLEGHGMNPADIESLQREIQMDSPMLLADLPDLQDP
Test [9] is described as follows: blockers of polyQ-driven CASP3 activation – cell-based (AID 1583). As to conditions: polyglutamine-induced caspase-3 activation, cell assay; stronger effect = higher value;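 tested at 10 µM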.
Test [10] can be described thus: yeast 75Q aggregation reduction – 75Q-TubU reporter (AID 1593). The conditions noted are these: Yeast 75Q polyglutamine aggregation reporter.
Test [11] can be described thus: restoration of touch response, mutant HTT neurons – whole organism, C. elegans mechanosensory neurons, N-terminal huntingtin (AID 1599). As to conditions: C. elegans polyQ-huntingtin mechanosensory neurons, stronger effect = higher value.
A short description of test [12]: blockers of cytochrome c efflux from mitochondria – biochemical, purified mitochondria (AID 1603).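 Further: mouse liver mitochondria challenged with calcium chloride; signal normalized to the plate average as 100%.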 The conditions noted are these: stronger effect = lower value.
A short description of test [13]: polyglutamine aggregate formation blockers (AID 1604). The conditions noted are these: polyglutamine-induced protein aggregation inhibition assay; stronger effect = higher value; tested at 2.5 µM.
Test [14] in a line: glutamate transport activators, MN-1 cells, MN-1 cell line (AID 1612).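 Further: tested at 1 µM final; 0% = mean of DMSO vehicle wells on each plate; positive means more glutamate uptake than control and negative means less.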 As to conditions: MN-1 motor neuron cells, stronger effect = higher value.
The nature of test [15]: GFP-Q80 aggregate reduction, neuronal-like cells, cell-based, NGF-treated PC12, GFPQ80 (AID 1614).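 Further: lower means fewer inclusions and 0 means no inclusions at all.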 The conditions noted are these: PC12 NGF-treated GFP-polyQ80 inclusion reduction.
Test [16] in a line: 75Q-TubH aggregate inhibition, S. cerevisiae, yeast (AID 1616). As to conditions: S. cerevisiae 75Q-TubH polyglutamine aggregation suppression; stronger effect = higher value.
A short description of test [17]: compounds altering circadian rhythm period length – cell-based, LOPAC library, luminescence reporter (AID 2774; call rule not given here;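 further: values are relative to mean of DMSO wells on each plate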). As to conditions: circadian reporter cells, at 7 µM, actives lie on both sides.
Test [18] is described as follows: blockers of cellular phospholipid synthesis – cell-based, LOPAC library, screen 4, primary screen (AID 1347384; call rule not given here). The conditions noted are these: animal cells, phospholipid biosynthesis inhibition screen; at 10 µM.
Test [19] in a line: galactose survival enhancers in mitochondrial complex I cybrids – cell-based, galactose medium, ATP luminescence, primary screen (AID 1645843;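 active means z-score of at least 1.8 in each of two replicates, scored against plate mean and spread of sample wells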;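 further: positive z means more ATP and so rescue of galactose-driven cybrid death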). As to conditions: complex I mutant cybrid cells, 72 h, stronger effect = higher value.
Setting [20] is: measured here: epithelial PC-3E GFP cell survival.
Setting [21] is: measured here: mesenchymal TEM4-18 mCherry cell survival.
Where [22] appears, read: stronger effect = lower value, cell number ratio, induced over uninduced.
Where [23] appears, read: measured here: relative caspase fold change +Dox/-Dox.
Setting [24] is: measured here: total cells with miR-34 induction, stronger effect = lower value.
Setting [25] is: measured here: total cells without miR-34 induction.
Where [26] appears, read: MELAS cybrid survival, CellTiter-Glo 48 h, stronger effect = higher value.
The mark [27] stands for this setting: Rieske KO mouse fibroblast survival, CellTiter-Glo 72 h.

“And” between values parts separate entries of the source, which are not always exact repeats. Equal entries are not always repeated. For some assays here: Measured potencies and affinities stand elsewhere. The source made the active and inactive calls. Unless noted, no stated cut-off is given here; in the data, active means parasite load remaining mostly below about 12% (no sharp cut-off); inactive means mostly above about 10%.

For orientation: viability means a read-out of living cells in per cent, often relative to untreated cells. Usually inhibition stands for the change of the read-out against control, counted positive when it falls.

Chain of NAD(+) hydrolase SARM1 (Homo sapiens) (Q6SZW1 whole entry, looked up, the tested form may be a part): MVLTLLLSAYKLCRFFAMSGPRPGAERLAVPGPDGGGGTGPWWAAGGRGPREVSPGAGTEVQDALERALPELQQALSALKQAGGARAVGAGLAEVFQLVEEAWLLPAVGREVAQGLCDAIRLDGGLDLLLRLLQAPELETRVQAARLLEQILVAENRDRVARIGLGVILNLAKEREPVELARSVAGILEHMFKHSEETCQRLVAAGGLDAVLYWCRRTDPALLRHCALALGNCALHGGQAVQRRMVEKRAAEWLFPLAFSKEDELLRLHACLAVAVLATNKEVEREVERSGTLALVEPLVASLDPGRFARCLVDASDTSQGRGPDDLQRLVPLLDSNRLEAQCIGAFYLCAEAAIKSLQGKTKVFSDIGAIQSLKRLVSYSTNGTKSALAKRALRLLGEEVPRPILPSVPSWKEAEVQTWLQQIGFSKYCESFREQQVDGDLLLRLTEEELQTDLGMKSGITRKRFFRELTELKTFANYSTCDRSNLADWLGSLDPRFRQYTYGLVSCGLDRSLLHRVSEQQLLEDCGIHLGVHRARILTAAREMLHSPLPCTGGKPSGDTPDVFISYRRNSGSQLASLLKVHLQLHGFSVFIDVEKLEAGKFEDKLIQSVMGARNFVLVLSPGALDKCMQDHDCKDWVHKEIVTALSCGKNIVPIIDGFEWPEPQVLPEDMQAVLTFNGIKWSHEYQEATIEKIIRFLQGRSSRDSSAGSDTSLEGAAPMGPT

For `N[C@@H](Cc1cc(I)c(Oc2ccc(O)c(I)c2)c(I)c1)C(=O)O`, the survival in [1] was 4.58 (inactive). Also, in test [2], the parasite load remaining is 78.5% (inactive) and 158% (inactive) and 41% (inactive). Also, the viability in test [2] was 96% and 73% and 101%. In addition, the inhibition in test [3] is 0.697% (inactive). The red/green cell ratio (normalised) in test [4] was 1.24 (inactive). Further, the normalised cell number in [4] (setting [20]) was 0.91; in test [4] (setting [21]), 1.14. In addition, the fold change in [5] (setting [22]) is 0.925 (inactive) and 0.987 (inactive); in test [5] (setting [23]) it was 0.994 and 1.44. The cell count in test [5] (setting [24]) was 10000 and 11900; in test [5] (setting [25]), 10800 and 12100. The z-score in test [6] (setting [26]) is -0.576 (inactive); in test [6] (setting [27]) it was -1.73. Also, the remaining NAD in test [7] is 10 nM (inactive). The luciferase signal in test [8] is 80 AU (inactive).

For `C1N2CN3CN1CN(C2)C3`, the figures for the inhibition in test [9] and in test [3] were 10.1% and 6.67% (inactive), respectively. The score in test [10] stood at 0.91. The molecule further returned a rescue above control in test [11] of -6.88. In addition, in [12], the cytochrome c release ratio was 1.01. For the same molecule, the inhibition of aggregation in [13] stood at 27.8%. Besides, the glutamate uptake change in test [14] is -31.9%. The molecule further gave an inclusion score in test [15] of 2. This molecule showed an aggregation suppression score in test [16] of 0.744. Besides, in test [2], the parasite load remaining was 80.4% (inactive) and 31.8% (inactive). Further, the viability in test [2] is 76.7% and 89.4%. Besides, the red/green cell ratio (normalised) in test [4] was 1 (inactive). Also, the normalised cell number in [4] (setting [20]) and in test [4] (setting [21]) was 1.13 throughout. For the same molecule, the fold change in test [5] (setting [22]) was 0.9 (inactive) and 0.915 (inactive); in [5] (setting [23]), 0.914 and 0.53. The cell count in test [5] (setting [24]) was 8000 and 12000; in [5] (setting [25]), 8890 and 13100. Besides, the z-score in test [6] (setting [26]) was -0.156 (inactive) and 0.632 (inactive); in [6] (setting [27]) it was -0.286 and -0.336. In addition, the remaining NAD in test [7] is 10 nM (inactive). In test [8], the luciferase signal was 64 AU (inactive).

On to `Cn1c(=O)c2[nH]c(C3CCCC3)nc2n(C)c1=O`, for which the inhibition in test [9] was 24.6%; in test [3], -7.2% (inactive). The same molecule yielded a score in test [10] of 1.3. In test [11], this molecule gave a rescue above control of 12.7. Also, the cytochrome c release ratio in [12] came to 0.91. For the same molecule, in [13], the inhibition of aggregation was -13.7%. Further, the glutamate uptake change in [14] is 10.7%. This molecule registered an inclusion score in [15] of 1.5. In addition, the aggregation suppression score in test [16] worked out at 1.14. Moreover, the period change in test [17] is 0.02 h (inactive). The red/green cell ratio (normalised) in test [4] is 0.82 (inactive). For the same molecule, the normalised cell number in [4] (setting [20]) was 1.23; in [4] (setting [21]), 1.01. Also, the fold change in test [5] (setting [22]) is 0.947 (inactive); in [5] (setting [23]), 1.51. Moreover, the cell count in test [5] (setting [24]) was determined as 9200; in test [5] (setting [25]) it was 9710. For the same molecule, in test [18], the molecule was classed as inactive. In addition, in test [8], the luciferase signal is 44 AU (inactive). Further, the z-score in test [19] was 0.92 (inactive).

As for `C=C1c2c(Cl)ccc(O)c2C(O)=C2C(=O)[C@]3(O)C(O)=C(C(N)=O)C(=O)[C@@H](N(C)C)[C@@H]3[C@@H](O)[C@H]12`, the inhibition in test [9] was -20.8%; in test [3], 10.5% (inactive). The score in test [10] was 0.46. This molecule also displayed a rescue above control in [11] of 1.02. Further, in test [12], the cytochrome c release ratio is 0.58. For the same molecule, in test [13], the inhibition of aggregation stood at 84.6%. In test [14], the glutamate uptake change is 0.44%. For the same molecule, in test [15], the inclusion score was found to be 1. The molecule also displayed an aggregation suppression score in [16] of 0.198. Moreover, the survival in test [1] is 6.83 (inactive). For the same molecule, in test [2], the parasite load remaining is 145% (inactive) and 78.4% (inactive) and 31.4% (inactive). In addition, in test [2], the viability was 71.2% and 75.1% and 92.1%. In test [4], the red/green cell ratio (normalised) is 0.85 (inactive). Further, the normalised cell number in test [4] (setting [20]) was 0.99; in test [4] (setting [21]), 0.84. Besides, the fold change in test [5] (setting [22]) was 0.864 (inactive); in [5] (setting [23]), 1.07. The cell count in [5] (setting [24]) was determined as 8250; in test [5] (setting [25]), 9550. Also, the remaining NAD in test [7] is 10 nM (inactive). Also, the luciferase signal in test [8] is 40 AU (inactive).

`COc1ccc(-c2cc(=O)c3c(OC)c(OC)c(OC)c(OC)c3o2)cc1`: the inhibition in test [3] was -8.06% (inactive). Besides, in test [4], the red/green cell ratio (normalised) is 1.11 (inactive). Also, the values for the normalised cell number in test [4] (setting [20]) and in test [4] (setting [21]) were 1.14 and 1.26, respectively. Also, the fold change in [5] (setting [22]) was 0.921 (inactive); in [5] (setting [23]), 0.924. The figures for the cell count in test [5] (setting [24]) and in [5] (setting [25]) were 6760 and 7340, respectively. The z-score in test [6] (setting [26]) was -0.525 (inactive); in [6] (setting [27]) it was 0.0182. Moreover, the luciferase signal in [8] is 100 AU (inactive).

The record behind these values is PubChem BioAssay.
